Screening data as filed in PubChem.
KB-3-1 cytotox = KB-3-1 parental cell cytotoxicity; KB-3-1 viability, CellTiter-Glo ATP luminescence, 72 h; AID 1347075; hit rate 1.4% among 400,000; Potency, µM (titrated, usually from 46.1 µM), actives largely listed as cytotoxic; note: potency is the fitted concentration of half-maximal effect; % is set by controls: 0 for no effect and ±100 for the full control effect; nearly all actives have a fitted effect of over 60% in size
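Cytotoxicity in the drug-sensitive parental line KB-3-1 was scored as loss of CellTiter-Glo luminescence following 72 h incubation with compound. Values come from curve fitting of normalized concentration-response data.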
SW480 rerep = DNA re-replication induction in SW480 cells; AID 624297; hit rate 1.8% among 340,000; Potency, µM (titrated, usually from 46.1 µM), for inactives: at the highest dose re-replication activation, most hits filed as activators; SW480 DNA re-replication, Hoechst DNA content imaging, 48 h; note: potency is the fitted concentration of half-maximal effect; % of control where 0% means no effect; nearly all actives have a fitted effect of over 55% in size
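Quantitative HTS format with DMSO vehicle controls; 48 hr drug incubation at 37 C, then 40 min Hoechst staining and scanning imager measurement at 405 nm excitation.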
KCNH2 3.1 block = inhibitors of human KCNH2 3.1 potassium channel isoform; U2OS KCNH2 3.1, thallium flux FluxOr; active compounds read low; AID 720553; activity change, % (tested at about 1.8 µM); hit rate 0.95% among 340,000;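 active = maximum activity change below -70%; inconclusive = maximum activity change from -70% to -50%; inactive = maximum activity change above -50%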;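 note: thallium influx rate constant from kinetic fluorescence after stimulation buffer; % is set by controls: 0 for no effect and ±100 for the full control effect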
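We transduce U2OS cells with the mutant 3.1 virus, culture them overnight, load FluxOr with Red40 quencher for 45 min, then add stimulation buffer and read kinetically for 2 min to derive a normalized rate constant.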
MCF10A rereplic = inducers of DNA re-replication in MCF 10A breast cells. MCF 10A DNA re-replication, Hoechst nuclear intensity, 48 h. hit rate 2.9% among 350,000. Potency, µM (highest dose often 46.1 µM), for the others: top-dose activity, positive = re-replication, hits mostly activators; note: potency is the fitted concentration of half-maximal effect; % of control where 0% means no effect; nearly all actives have a fitted effect of over 50% in size
KCNH2 WT inh = inhibitors of human wildtype KCNH2 potassium channel. U2OS, BacMam KCNH2, thallium flux FluxOr; active compounds read low. AID 720551. Q12809. hit rate 0.37% among 340,000. activity change, % at 1.84 µM;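 active = maximum activity change below -70%; inconclusive = maximum activity change between -70% and -50%; inactive = maximum activity change above -50%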; note: % is set by controls: 0 for no effect and ±100 for the full control effect
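U2OS cells were transduced with wild-type KCNH2 virus (2.03 x 10^8 / mL) for 4 h at room temperature, then cultured overnight at 37 C. Thallium flux was read with FluxOr dye. Rate constants were normalized to DMSO controls.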
KB-V1 cytotox = KB-V1 MDR subline cytotoxicity; KB-V1 MDR cells viability, CellTiter-Glo, 72 h; Potency, µM (titrated, usually from 46.1 µM), actives largely listed as cytotoxic; hit rate 3.4% among 400,000; AID 1347076; note: potency is the fitted concentration of half-maximal effect; % is set by controls: 0 for no effect and ±100 for the full control effect; nearly all actives have a fitted effect of over 60% in size
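Cells of the MDR subline KB-V1 are plated, dosed with compound at multiple concentrations, and incubated 72 h at 37 degrees C; CellTiter-Glo is then added and luminescence read after 10 min.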
Active calls of the source: *; i = inactive; ? = inconclusive; . = not tested or not shown; [ ] = another dose, or the depositor's remark. Sampled rows, rich in hits. Any-hit rate of the full collection: about 7.6%. Unless noted, calls come from the whole dose curve; as a rule, active = well fitted curve in the direction sought with a large enough effect; inconclusive = small, poorly fitted or top-dose-only effect, or another doubt; inactive = no such curve, though single readings can be large; an effect the other way counts as inactive or inconclusive.

SMILES	KB-3-1 cytotox	SW480 rerep	KCNH2 3.1 block	MCF10A rereplic	KCNH2 WT inh	KB-V1 cytotox
Cc1ccc(NC(=O)c2ccc(=O)[nH]n2)cc1S(=O)(=O)Nc1ccc(SC(F)F)cc1	?	16%	13	0%	-14	i
CC(C)NC(=S)N/N=C1\CCCc2ccccc21	i	?	-14	23%	14	i
O=C1c2ccccc2C(=O)N1CCc1c[nH]c2ccc(O)cc12	i	3.7µM*	-7	-2%	-3	?
Cc1ccc(/C=C/C(=O)N2CCN(c3ccc(F)cc3)CC2)o1	?	-1%	-4	?	-2	18µM*
Cc1ccc(CSC2=NS(=O)(=O)c3ccccc32)cc1	i	.	.	.	.	i
O=C(Cc1cccs1)NCCSc1c(-c2ccc(Cl)cc2)[nH]c2ccccc12	?	?	-18	21µM*	0	i
Cc1cc(=O)[nH]c2ccc(Cl)cc12	2.3µM*	-3%	8	0%	4	?
Cc1c(C(=O)N2CCc3ccccc3C2)oc2ccc(S(=O)(=O)N3CC(C)CC(C)C3)cc12 (configuration not stated)	23µM*	?	-11	25%	-3	?
Cc1ccc(S(=O)(=O)N2CCN(C(=O)CSC3CCCC3)CC2)c(C)c1	i	5%	-16	16%	2	4.1µM*
Cc1cc2nnc(SCC(=O)NCc3cccs3)n2c2ccccc12	i	-7%	-20	8%	3	i
O=C(Nc1ccccc1)C1=C[C@@H](C2CC2)C[C@@H](OCc2ccc(CO)cc2)O1	i	?	10	8%	-3	i
COc1ccc(N2CCN(CC(=O)Nc3cccc(S(=O)(=O)N4CCOCC4)c3)CC2)cc1	?	-3%	15	12%	3	10µM*
CCOc1ncccc1C(=O)NNC(=O)c1csc(N2CCOCC2)n1	i	20%	5	13%	-2	?
Cc1nc(NC(=O)c2ccco2)sc1C(=O)O	13µM*	-9%	5	1%	8	4.6µM*
CC[n+]1c(/C=C2/C=C(C)CC(C)(C)C2)sc2ccc(OC)cc21	21µM*	?	2	16µM*	-71*	i
CCN(Cc1ccncc1)C(=O)c1cc(COc2c(C)cccc2C)on1	i	4%	-11	13%	2	?
CCOC(=O)C1=C(c2ccccc2)NC(=S)NC1C (configuration not stated)	i	-2%	3	6%	1	i
Clc1ccc(SCCCCn2ccnc2)cc1	i	4%	-20	10µM*	19	i
Cn1c(CCN2CCOCC2)nc2cc(NC(=O)COc3ccccc3)ccc21	i	-6%	-10	2%	-7	i
O=C(NC1=NCCS1)c1cccc(OC(F)F)c1	i	-64%	2	?	-13	i
CCOC(=O)c1ccc(S(=O)(=O)Nc2ccc3cn[nH]c3c2)cc1	?	1%	-3	5%	-4	18µM*
Oc1cc(-c2cccnc2)cc2cccnc12	?	?	.	10µM*	.	?
COc1ccc(-c2csc(N(CC3CCCO3)C(=O)c3ccccc3)n2)cc1 (configuration not stated)	i	-1%	-3	2%	-4	i
COC(=O)c1ccc(NC(=O)c2ccc(NC(=O)C3CCCO3)cc2)cc1 (configuration not stated)	i	-2%	6	1%	-14	i
CN(C(=O)Nc1cn(C)c(=O)c2ccccc12)c1ccccc1	i	.	.	.	.	?
COc1cc(/C=C/c2nc3ccccc3c(=O)[nH]2)ccc1O	i	.	-6	.	9	?
